Results reported in PubChem BioAssay AID1063 (University of Pittsburgh Molecular Library Screening Center, 2008).
Out of some 200,000 compounds screened, about 18,000 (9%) were called active. Shown is part of a subset that was picked to be rich in actives. Unmarked numbers belong to inactive results. Rule as the data show it: active = inhibition above about 50%; inactive = the rest.

Assay: Leishmania major promastigote growth inhibition, primary screen (AID 1063);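 also: promastigotes grown with compound for 44 hours at 28 °C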
Details: Leishmania major promastigotes, resazurin fluorescence viability; at 10 µM; stronger effect = higher value

| SMILES | inhibition |
| --- | --- |
| COc1ccc(-c2csc(N3CCN(Cc4ccc5c(c4)OCO5)CC3)n2)cc1 | 76.3% (active) |
| CN(C)c1ccc(/C=N/NC(=O)c2ccc(Cn3cc(Br)cn3)o2)cc1 | 3.04% |
| COC(c1ccccc1)c1nnc(CCC(=O)N2CCN(CCOc3ccccc3)CC2)o1 (stereo not given) | -4.38% |
| Cc1ccc(NC(=O)NNC(=O)c2sccc2-n2cccc2)cc1 | -8.12% |
| c1ccc2c(c1)OCC(CNc1ncnc3nc[nH]c13)O2 (stereo not given) | -3.1% |
| Cc1ccccc1Nc1nc(N)nc(CN2CCN(c3ccccn3)CC2)n1 | 0.34% |
| CC1=NN(C(=O)CCCc2ccccc2)C(O)(C(F)(F)F)C1 (stereo not given) | -11.2% |
| Cc1ccc(N/C=C/C(=O)c2ccccc2)cc1C | 66% (active) |
| c1ccc(CC2CCN(c3nc4ccccc4n4cnnc34)CC2)cc1 | 64.6% (active) |
| COc1cccc(CNC(=O)CCN2C(=S)NC(C)(C)CC2C)c1 (stereo not given) | -13.5% |
| Cc1cc(C(=O)NNC(=O)CCC2CCCCC2)c(C)o1 | -8.93% |
| CN1CCN(c2ccc(NC(=O)c3ccc4c(c3)OCCO4)cc2Cl)CC1 | 5.5% |
| CCOC(=O)C1(CCOC)CCN(Cc2ccc(C(=O)OC)cc2)CC1 | 81.1% (active) |
| O=C(NNc1ncnc2c1cnn2-c1ccccc1)c1ccco1 | -5.13% |
| Cc1cc(C)c(NC(=O)c2oc3ccccc3c2COc2ccccc2)c(C)c1 | 62.7% (active) |
| CCCc1[nH]nc2c1C(C1CC=CCC1)C(C#N)=C(N)O2 (stereo not given) | 66.6% (active) |
| O=C(CC1C(=O)NCCN1Cc1ccc(-c2ccccc2)cc1)NCc1ccncc1 (stereo not given) | -2.72% |
| O=C(COC(=O)c1ccccn1)Nc1cccc2ccccc12 | -8.4% |
| COc1ccc(CCN(C)CCN2C(=O)c3ccccc3C2=O)cc1OC | -2.69% |
| COC(=O)C1=C(C)N(C)C(=S)NC1c1ccccc1 (stereo not given) | -3.63% |

| SMILES | inhibition |
| --- | --- |
| CC(C)(C)OC(=O)N/N=C/c1cn(-c2ccccc2)nc1-c1cccnc1 | 21.8% |
| O=C(CNCc1ccc(Cl)cc1)Nc1cccc(C(=O)O)c1 | 1.28% |
| CCN1/C(=C\c2ccc3ccccc3[n+]2CC)Sc2cc(C)ccc21 | 101% (active) |
| CCC(C)(C)NC(=O)/C=C/c1cc(OC)c(OC)c(S(=O)(=O)N2CCc3ccccc32)c1 | -8.31% |
| CC(OC(=O)CN1C(=O)C2CCCCC2C1=O)C(=O)Nc1ncc(Cl)cc1Cl (stereo not given) | -6.88% |
| CN(NC(=O)C1CC(=O)N(c2ccccc2)C1)C1=NS(=O)(=O)c2ccccc21 (stereo not given) | -0.26% |
| COc1ccc(NC(=S)NCc2cccs2)c(OC)c1 | 53.3% (active) |
| CCc1nnc(NC(=O)C2CC(=O)N(c3ccc4c(c3)OCCO4)C2)s1 (stereo not given) | -9.31% |
| COc1ccccc1NC(=O)CCCc1c[nH]c2ccccc12 | -1.94% |
| CCS(=O)(=O)N1Cc2ccccc2CC1C(=O)Nc1nc2ccc(F)cc2s1 (stereo not given) | 19.1% |
| C=CCn1c(SCC(=O)CC(=O)OCC)nc2cc(C(=O)N3CCC(C(N)=O)CC3)ccc2c1=O | -4.29% |
| CC(=O)c1sc(NC(=O)C2=NN(c3ccccc3)C(=O)CC2)nc1C | 2.95% |
| O=C(O)/C=C/c1ccc(OCCCF)cc1 | -5.86% |
| O=C(/C=C/c1ccc(Cl)cc1Cl)c1cccnc1 | 100% (active) |
| Cc1sc2ncnc(Sc3nc4ccccc4s3)c2c1C | 7.91% |
| O=C(Nc1ccc2ccccc2c1)/C(=C\c1ccc2c(c1)OCO2)NC(=O)c1ccco1 | 1.7% |
| Cc1ccc2c(c1)C(c1ccccc1)N(C(=O)c1ccc(S(=O)(=O)N3CCOCC3)cc1)CC(=O)N2 (stereo not given) | 56.5% (active) |
| CCCCNS(=O)(=O)c1ccc(S(=O)(=O)n2cnc3ccccc32)cc1 | -3.46% |
| O=C(NCc1ccco1)C1CCCN(S(=O)(=O)c2ccccc2)C1 (stereo not given) | -0.05% |
| O=C(NNC(=S)NCc1ccco1)C(c1ccccc1)c1ccccc1 | 45.2% |

| SMILES | inhibition |
| --- | --- |
| CCCCCC1CCC(c2nnc(SCC(C)=O)o2)CC1 (stereo not given) | -9.46% |
| COc1ccc2c(CN3CCN(S(=O)(=O)c4cccs4)CC3)cc(=O)oc2c1 | 2.99% |
| FC(F)Oc1ccc(NC(=S)NCc2ccco2)cc1Cl | 12.2% |
| Cc1ccc(CNC(=O)CCNS(=O)(=O)c2ccc(Br)s2)cc1 | -6.86% |
| Brc1ccc(OCCn2ccnc2)cc1 | 9.23% |
| COc1ccc(OC)c2[nH]c(=O)c(CCNC(=O)C(=O)c3c[nH]c4ccccc34)cc12 | -6.77% |
| COC(=O)c1c(C)[nH]c(C)c1-c1ccc([N+](=O)[O-])cc1 | 12.6% |
| Cc1ccc(CN2CCC(N3CCC(C(=O)NCC4CCCO4)CC3)CC2)o1 (stereo not given) | -6.4% |
| Cc1noc(C)c1S(=O)(=O)N(CC(=O)Nc1ccc2c(c1)OCCO2)c1ccc(C(C)C)cc1 | 55.8% (active) |
| O=C(CSc1ccc(-c2ccc(F)cc2)nn1)Nc1ccc2c(c1)OCCO2 | -7% |
| CCOC(=O)COc1ccc([N+](=O)[O-])cc1 | 62.2% (active) |
| O=C(C1CCCO1)N(c1ccc(F)cc1)C1C=CS(=O)(=O)C1 (stereo not given) | -5.34% |
| O=C(CSc1c2c(nc3ccc(Cl)cc13)CCCC2)NCc1ccco1 | 39.9% |
| COCc1ccc(C(=O)N2CCc3c([nH]c4ccccc34)C2c2ccccn2)s1 (stereo not given) | 13.5% |
| COc1ccc(NC(=O)/C(Cl)=C(/Cl)S(=O)Cc2ccc(C)cc2)cn1 (stereo not given) | 101% (active) |
| COC(=O)C1=C(N)Oc2cc(C)oc(=O)c2C1c1cccnc1 (stereo not given) | 42.3% |
| COc1cc(/C=C(\C#N)C(=O)Nc2ccc3ccccc3c2)c([N+](=O)[O-])cc1OC | -8.56% |
| CN(C(=O)CSc1nnc(Nc2ccccc2)s1)C1CCS(=O)(=O)C1 (stereo not given) | -3.39% |
| Cc1ccc(NC(=O)OCCNC(=O)c2ccncc2)cc1 | 0.55% |
| CCOC(=O)c1oc2ccccc2c1NC(=O)c1cccs1 | -2.52% |
